Data on 40 compounds can be found in PubChem BioAssay (NCATS).

Records with an inconclusive call do not appear. Values without a mark were called inactive. The source made the active and inactive calls. Calls come from the whole dose curve; as a rule, active = well fitted cell-killing curve with a large enough effect; inconclusive = small, poorly fitted or top-dose-only effect; inactive = no such curve, though single readings can be large or run the other way.
Potency is the fitted concentration of half-maximal effect.

This test is described as follows: Quantitative High-Throughput drug screen in 47 multiple myeloma cell lines against the NCATS MIPE library collection: NCIH929_DSMZ cell viability assay (AID 1918978). Note: nearly all actives have a fitted effect of over 35% in size. To be noted: NCI-H929 myeloma viability, CellTiter-Glo ATP, 48 h; series mostly up to 45.8 µM; viability, % of control: at the top concentration. From the text:
PI: Beverly A. Mock Ph.D.
Laboratory of Cancer Biology and Genetics,
Center for Cancer Research, National Cancer Institute,
National Institute of Health, Bethesda, Maryland
Drug resistance and disease progression are common in multiple myeloma (MM) patients, underscoring the need for new therapeutic combinations. […] We hypothesized that effective combinations would reduce MYC expression and enhance p16 activity. […] These preclinical data identify potentially useful drug combinations for evaluation in drug-resistant MM and reveal potential mechanisms of combined drug sensitivity.
Described herein is the primary MIPE qHTS used to cherrypick compounds. Validated compounds were then further tested for potential synergistic activiy.
[1] Peat TJ, Gaikwad SM, Dubois W, Gyabaah-Kessie N, Zhang S, Gorjifard S, Phyo Z, Andres M, Hughitt VK, Simpson RM, Miller MA, Girvin AT, Taylor A, Williams D, D'Antonio N, Zhang Y, Rajagopalan A, Flietner E, Wilson K, Zhang X, Shinn P, Klumpp-Thomas C, McKnight C, Itkin Z, Chen L, Kazandijian D, Zhang J, Michalowski AM, Simmons JK, Keats J, Thomas CJ, Mock BA. Drug combinations identified by high-throughput screening promote cell cycle transition and upregulate Smad pathways in myeloma. Cancer Lett. 2023 Aug 1;568:216284. doi: 10.1016/j.canlet.2023.216284. Epub 2023 Jun 24. PMID: 37356470; PMCID: PMC10408729.
SEQUENCE No. (e.g., 1, 2, 3, etc.); […] (e.g., Cells, Incubation, Reagent, etc.); VALUE and DESCRIPTION.
1; Cells; 5 uL; white, solid bottom 1536-well Greiner assay plate.
2; Compounds; 23 nL; Kalypsis pin tool (Wako USA) equipped with a 1536-well pin head to transfer to the assay plates.
3; Incubation; 48 hours; 37C incubation.
4; Reagent;5uL; CellTiter Glo (Promega).
5; Detector; 425V; Luminescence; Viewlux PerkinElmer.
NOTES (numbers refer to Sequence numbers above)
1. The cell-based screening methods employed in this study were like those previously published. Briefly, the corresponding myeloma cell lines were screened in 1,536-well plates with 500 cells, 5-uL per well for inhibition of cell viability (assessed by measuring ATP levels with CellTiterGlo).
2. NCATS MIPE 4.0 library of approved and investigational drugs were added using the Kalypsis pin tool. Wells treated with DMSO only for 100% viability and media only for 0% viability were used as controls.
3. The assay plates were covered and incubated for 48 hours in a 37C, 5% CO2 incubator with controlled humidity.
4. After 48 hours, CellTilter-GloTM luminescent substrate mix (Promega) reagent was added to the assay plate and plates we incubated for 5 min at room temperature.
5. Signal was measured as median relative luminescence units on a ViewLux (PerkinElmer) multiplate reader.
[1] Heske CM, Davis MI, Baumgart JT, Wilson K, Gormally MV, Chen L, Zhang X, Ceribelli M, Duveau DY, Guha R, Ferrer M, Arnaldez FI, Ji J, Tran HL, Zhang Y, Mendoza A, Helman LJ, Thomas CJ. Matrix Screen Identifies Synergistic Combination of PARP Inhibitors and Nicotinamide Phosphoribosyltransferase (NAMPT) Inhibitors in Ewing Sarcoma. Clin Cancer Res. 2017 Dec 1;23(23):7301-7311. doi: 10.1158/1078-0432.CCR-17-1121. Epub 2017 Sep 12. PMID: 28899971; PMCID: PMC6636827.
Regarding `COc1ccc2cc1Oc1ccc(cc1)C[C@H]1c3cc(c(OC)cc3CCN1C)Oc1c(OC)c(OC)cc3c1[C@H](C2)N(C)CC3`, the Potency is 20.9 µM (active).

Consider `Cc1ccccc1-n1c(Cn2nc(-c3cccc(O)c3)c3c(N)ncnc32)nc2cccc(C)c2c1=O`, for which the Potency is 14.8 µM (active).

Take `CC(C)c1onc(-c2c(Cl)cccc2Cl)c1COc1ccc(C=Cc2cccc(C(=O)O)c2)c(Cl)c1`: the “viability, % of control” value was 106%.

Regarding `O=C(C=Cc1ccc(O)cc1)c1ccc(O)cc1O`, the Potency is 16.6 µM (active).

`CCCCCCCCCCCCCC(=O)N[C@H](CO)[C@H](O)c1ccc([N+](=O)[O-])cc1`: the Potency is 23.5 µM (active).

In the case of `Cc1cc2nc3c(=O)[nH]c(=O)nc-3n(CC(O)C(O)C(O)CO)c2cc1C` (stereo not given), the “viability, % of control” value was 89.1%.

Turning to `Cc1ccc(NC(=O)Nc2cc(C(F)(F)F)ccc2F)cc1Nc1ccc2c(c1)NC(=O)C2=Cc1ccc[nH]1`, the Potency is 4.18 µM (active).

Turning to `CN(C)S(=O)(=O)c1ccc2c(c1)C(=Cc1cc3c([nH]1)CCCC3)C(=O)N2`, the Potency is 18.7 µM (active).

Regarding `NCC1CCC(C(=O)O)CC1` (stereo not given), the “viability, % of control” value was 108%.

As for `Cc1cc(OCCCS(C)(=O)=O)cc(C)c1-c1cccc(COc2ccc3c(c2)OC[C@H]3CC(=O)O)c1`, the Potency was 20.9 µM (active).

Turning to `CN1C(=O)C(Cc2c[nH]c3ccccc23)NC1=S` (stereo not given), the “viability, % of control” value was 104%.

As to `O=C(Nc1cccc(Cl)c1)Nc1ncc(CCNc2ncnc3ccsc23)s1`, the Potency was 7.43 µM (active).

Turning to `CC[C@H](C)C(=O)O[C@H]1C[C@H](O)C=C2C=C[C@H](C)[C@H](CC[C@@H](O)C[C@@H](O)CC(=O)O)[C@H]21`, the “viability, % of control” value is 101%.

Regarding `Cc1cc(CS(=O)(=O)c2ccccc2)cc(OCc2ccc(CN3CCC[C@H]3CO)cc2)c1`, the “viability, % of control” value was 111%.

As for `O=S(=O)(O)c1ccc2cc(N=Nc3cc(S(=O)(=O)O)c4cccnc4c3O)ccc2c1`, the Potency is 7.43 µM (active).

For `CC(C)=CCCC(C)=CCCC(C)=CCCC(C)=CCCC(C)=CCCC(C)=CCCC(C)=CCCC(C)=CCCC(C)=CCO`, the “viability, % of control” value is 97.6%.

For the compound `Cc1ccc2c(c1)c1c(n2CCc2ccc(C)nc2)CCN(C)C1`, the “viability, % of control” value is 109%.

Take `NC(=O)c1ccc(N(C(N)=O)c2c(F)cccc2F)nc1-c1ccc(F)cc1F`: the Potency was 5.26 µM (active).

With `CNC(=O)c1ccc2c(C(=Nc3cccc(CN(C)C)c3)c3ccccc3)c(O)[nH]c2c1`, the Potency is 14.8 µM (active).

In the case of `NC(N)=Nc1nc(CSCCC(N)=NS(N)(=O)=O)cs1`, the Potency is 8.33 µM (active).

As to `COc1ccc2ccc(=O)oc2c1CC=C(C)C`, the “viability, % of control” value was 92.5%.

On to `Clc1ccc(COC(Cn2ccnc2)c2ccc(Cl)cc2Cl)c(Cl)c1` (stereo not given), for which the Potency was 18.7 µM (active).

On to `COC(=O)N1CCN(Cc2cccc(NC(=O)Nc3ccc(C)nc3)c2F)CC1`, for which the “viability, % of control” value was 106%.

On to `CCNC(=O)Nc1ccc(Oc2ncnc(N)c2C=NOC)cc1Cl`, for which the “viability, % of control” value was 92.3%.

`N#CC(c1ccc(Cl)cc1)c1c(Cl)cc(-n2ncc(=O)[nH]c2=O)cc1Cl` (stereo not given): the Potency is 18.7 µM (active).

For `COc1nc(C)cnc1NS(=O)(=O)c1cccnc1-c1ccc(-c2nnco2)cc1`, the “viability, % of control” value was 126%.

Consider `Oc1ccc(C=Cc2cc(O)cc(O)c2)cc1`, for which the “viability, % of control” value was 97.8%.

On to `CCN1C[C@H](C)n2c(c(O)c3c(=O)n(Cc4ccc(F)c(Cl)c4)nc(C(=O)NC)c32)C1=O`, for which the “viability, % of control” value was 115%.

Turning to `CN1CCc2c(n(Cc3ccc(C(=O)NO)cc3)c3ccccc23)C1`, the Potency is 16.6 µM (active).

In the case of `O=C(O)c1ccc(O)c2ncc(N3CCOCC3)cc12`, the Potency was 18.7 µM (active).

`COc1ccc2nc3cc(Cl)ccc3c(Nc3cc(CN4CCCC4)c(O)c(CN4CCCC4)c3)c2n1`: the Potency is 18.7 µM (active).

Regarding `CC(C)(F)C[C@H](N[C@@H](c1ccc(-c2ccc(S(C)(=O)=O)cc2)cc1)C(F)(F)F)C(=O)NC1(C#N)CC1`, the “viability, % of control” value was 107%.

For `CCC(=C(c1ccc(O)cc1)c1ccc(OCCNC)cc1)c1ccccc1`, the Potency was 14.8 µM (active).

Turning to `CNC(=O)[C@H](Cc1ccccc1)NC(=O)[C@H](CC(C)C)[C@H](CSc1cccs1)C(=O)NO`, the Potency is 9.35 µM (active).

In the case of `O=C(CC12CC3CC(CC(C3)C1)C2)Nc1cccc2nc(NCCNCCO)ccc12`, the Potency is 2.35 µM (active).

As to `Cc1ccc(S(=O)(=O)OCC(=O)Nc2ccc(C(=O)O)c(O)c2)cc1`, the Potency was 7.43 µM (active).

As to `COc1cc2ncn(-c3cc(OCc4ccccc4S(C)(=O)=O)c(C#N)s3)c2cc1OC`, the Potency was 4.69 µM (active).

`c1ccc(CNc2nc(N3CCOc4ccccc43)nc3c2CCCC3)cc1`: the “viability, % of control” value was 101%.

For the compound `N#CC1(c2cccc(C(=O)Nc3cc(Oc4ccc5nc(NC(=O)C6CC6)sc5n4)ccc3F)c2Cl)CC1`, the Potency is 6.62 µM (active).

As for `CCCCC(C)(C)[C@H](O)C=C[C@H]1[C@H](O)CC(=O)[C@H]1CC=CCCCC(=O)O`, the Potency was 18.7 µM (active).
